In the supplement of paper PMC10849652:
Of roughly 8,800 targets only a part is listed; those with a hit were picked by preference. About 0.5% of all pairs of compound and target were hits. A number with no mark means an inactive call.

Legend:
Test in all cases: log2 fold change, soluble protein after heating vs DMSO (PISA); higher = thermal stabilisation; K562 lysate, 10 uM; active = over 0.2 and 3.5 SD of the protein, either way, in both replicates (recomputed)
vemurafenib = compound: CCCS(=O)(=O)Nc1ccc(F)c(C(=O)c2c[nH]c3ncc(-c4ccc(Cl)cc4)cc23)c1F [vemurafenib]
How it was run: (§1)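 K562 pellets were dounce-homogenised in PBS pH 7.4 containing 1 mM MgCl2, and the crude extract, at 1 mg/mL protein, was exposed to 10 μM compound for 30 min. Aliquots were heated for 3 min across 48°C-58°C, pooled, brought to 0.5% NP-40 at 4°C and spun at 21,000xg for 90 min, with the supernatant taken as soluble protein. TMTpro 16plex LC-MS/MS with equalised channel sums quantified that protein. Values are log-two fold changes in thermal stability relative to solvent controls, taken from duplicates.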

[1] = compound: CCCS(=O)(=O)Nc1ccc(F)c(C(=O)c2c[nH]c3ncc(Cl)cc23)c1F
How it was run: as §1

barasertib = compound: CCN(CCCOc1ccc2c(Nc3cc(CC(=O)Nc4cccc(F)c4)[nH]n3)ncnc2c1)CCOP(=O)(O)O [barasertib]
How it was run: as §1

[2] = compound: CC[C@@H]1C(=O)N(C)c2cnc(Nc3ccc(C(=O)NC4CCN(C)CC4)cc3OC)nc2N1C1CCCC1
How it was run: as §1

volasertib = compound: CC[C@@H]1C(=O)N(C)c2cnc(Nc3ccc(C(=O)N[C@H]4CC[C@H](N5CCN(CC6CC6)CC5)CC4)cc3OC)nc2N1C(C)C [volasertib]
How it was run: as §1

[3] = compound: CCn1c(C(=O)N(C2CC2)C2CC2)cc2c3c(ncn3C)c(Nc3cc(C)n(C)n3)nc21
How it was run: as §1

[4] = compound: CCn1cc(-c2ccnc3[nH]c(-c4cccc(CN(C)C)c4)cc23)c(-c2ccc(NC(=O)N(C)C)cc2)n1
How it was run: as §1

[5] = compound: CN1CCC(CNc2ccc3ncc(-c4cccc(OC(F)(F)F)c4)n3n2)CC1
How it was run: as §1

saracatinib = compound: CN1CCN(CCOc2cc(OC3CCOCC3)c3c(Nc4c(Cl)ccc5c4OCO5)ncnc3c2)CC1 [saracatinib]
How it was run: as §1

sotrastaurin = compound: CN1CCN(c2nc(C3=C(c4c[nH]c5ccccc45)C(=O)NC3=O)c3ccccc3n2)CC1 [sotrastaurin]
How it was run: as §1

alvocidib = compound: CN1CC[C@H](c2c(O)cc(O)c3c(=O)cc(-c4ccccc4Cl)oc23)[C@H](O)C1 [alvocidib]
How it was run: as §1

Tubastatin A = compound: CN1CCc2c(c3ccccc3n2Cc2ccc(C(=O)NO)cc2)C1 [Tubastatin A]
How it was run: as §1

[6] = compound: CNC(=O)C1=CC=CC=C1NC2=NC(=NC=C2Cl)NC3=C(C=C(C=C3)N4CCOCC4)OC
How it was run: as §1

defactinib = compound: CNC(=O)c1ccc(Nc2ncc(C(F)(F)F)c(NCc3nccnc3N(C)S(C)(=O)=O)n2)cc1 [defactinib]
How it was run: as §1

[7] = compound: CNc1nc(-c2ccc3c(N)n[nH]c3c2)cc(N2C[C@@H](C(=O)NC3CCCCC3)CC[C@H]2C)n1
How it was run: as §1

encorafenib = compound: COC(=O)N[C@@H](C)CNc1nccc(-c2cn(C(C)C)nc2-c2cc(Cl)cc(NS(C)(=O)=O)c2F)n1 [encorafenib]
How it was run: as §1

[8] = compound: COC(=O)[C@H](CCSC)NC(=O)C1=C(C=C(C=C1)NC[C@H](CS)N)C2=CC=CC=C2
How it was run: as §1

alisertib = compound: COc1cc(Nc2ncc3c(n2)-c2ccc(Cl)cc2C(c2c(F)cccc2OC)=NC3)ccc1C(=O)O [alisertib]
How it was run: as §1

[9] = compound: COc1cc2nc(-c3cc(F)ccc3O)nc(N[C@@H]3CNC[C@H]3C(C)(C)O)c2cc1OC
How it was run: as §1

gefitinib = compound: COc1cc2ncnc(Nc3ccc(F)c(Cl)c3)c2cc1OCCCN1CCOCC1 [gefitinib]
How it was run: as §1

Chain of UniProt P51617 (P51617 whole entry, looked up): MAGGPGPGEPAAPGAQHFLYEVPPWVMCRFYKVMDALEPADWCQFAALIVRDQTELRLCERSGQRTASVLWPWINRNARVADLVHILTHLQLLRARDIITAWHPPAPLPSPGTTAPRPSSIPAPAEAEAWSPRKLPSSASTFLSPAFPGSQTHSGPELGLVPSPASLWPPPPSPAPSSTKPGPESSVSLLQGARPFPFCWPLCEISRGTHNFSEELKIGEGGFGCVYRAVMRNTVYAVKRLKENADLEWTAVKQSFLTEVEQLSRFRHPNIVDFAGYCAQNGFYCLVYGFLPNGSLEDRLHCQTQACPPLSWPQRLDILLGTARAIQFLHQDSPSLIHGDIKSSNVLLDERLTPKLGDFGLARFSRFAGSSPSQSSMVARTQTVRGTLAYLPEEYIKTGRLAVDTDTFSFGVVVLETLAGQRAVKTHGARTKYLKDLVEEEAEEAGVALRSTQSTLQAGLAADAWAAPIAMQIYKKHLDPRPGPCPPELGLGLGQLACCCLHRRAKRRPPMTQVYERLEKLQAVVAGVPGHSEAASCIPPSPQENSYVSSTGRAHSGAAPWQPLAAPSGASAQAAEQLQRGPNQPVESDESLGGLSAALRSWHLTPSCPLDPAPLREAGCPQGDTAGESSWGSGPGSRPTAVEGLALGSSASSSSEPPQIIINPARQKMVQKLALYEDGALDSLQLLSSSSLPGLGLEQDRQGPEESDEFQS
Chain of UniProt Q01628 (Q01628 whole entry, looked up): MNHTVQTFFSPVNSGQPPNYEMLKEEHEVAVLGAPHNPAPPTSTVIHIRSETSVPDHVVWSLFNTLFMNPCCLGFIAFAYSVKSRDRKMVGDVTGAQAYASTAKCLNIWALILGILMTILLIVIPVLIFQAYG
Chain of UniProt Q14527 (Q14527 whole entry, looked up): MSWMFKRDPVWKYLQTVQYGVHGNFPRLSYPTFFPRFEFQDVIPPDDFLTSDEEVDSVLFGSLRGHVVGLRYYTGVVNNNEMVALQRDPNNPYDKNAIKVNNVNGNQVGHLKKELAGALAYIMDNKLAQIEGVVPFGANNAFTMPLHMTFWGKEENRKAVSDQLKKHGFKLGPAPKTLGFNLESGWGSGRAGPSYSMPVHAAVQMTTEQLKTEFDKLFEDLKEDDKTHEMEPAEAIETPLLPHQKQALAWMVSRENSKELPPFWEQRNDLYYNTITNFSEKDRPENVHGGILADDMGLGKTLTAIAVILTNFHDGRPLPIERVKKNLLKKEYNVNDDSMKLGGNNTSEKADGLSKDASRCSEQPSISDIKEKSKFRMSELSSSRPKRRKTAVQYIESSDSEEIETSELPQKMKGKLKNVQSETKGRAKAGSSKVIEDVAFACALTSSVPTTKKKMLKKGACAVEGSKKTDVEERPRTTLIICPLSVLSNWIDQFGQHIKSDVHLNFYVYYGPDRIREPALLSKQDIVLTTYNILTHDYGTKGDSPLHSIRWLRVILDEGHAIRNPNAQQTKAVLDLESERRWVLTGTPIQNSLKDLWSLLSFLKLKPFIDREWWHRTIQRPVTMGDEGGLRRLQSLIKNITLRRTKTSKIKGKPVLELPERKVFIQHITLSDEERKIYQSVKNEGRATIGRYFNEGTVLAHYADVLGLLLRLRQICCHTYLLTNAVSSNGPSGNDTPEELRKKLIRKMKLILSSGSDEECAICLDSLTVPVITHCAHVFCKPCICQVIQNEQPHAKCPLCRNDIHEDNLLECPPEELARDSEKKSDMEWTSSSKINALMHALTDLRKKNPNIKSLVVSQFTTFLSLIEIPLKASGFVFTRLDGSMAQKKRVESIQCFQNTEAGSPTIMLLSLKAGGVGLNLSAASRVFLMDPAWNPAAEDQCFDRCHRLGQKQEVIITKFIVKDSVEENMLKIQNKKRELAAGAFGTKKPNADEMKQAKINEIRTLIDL
Chain of UniProt P12081 (P12081 whole entry, looked up): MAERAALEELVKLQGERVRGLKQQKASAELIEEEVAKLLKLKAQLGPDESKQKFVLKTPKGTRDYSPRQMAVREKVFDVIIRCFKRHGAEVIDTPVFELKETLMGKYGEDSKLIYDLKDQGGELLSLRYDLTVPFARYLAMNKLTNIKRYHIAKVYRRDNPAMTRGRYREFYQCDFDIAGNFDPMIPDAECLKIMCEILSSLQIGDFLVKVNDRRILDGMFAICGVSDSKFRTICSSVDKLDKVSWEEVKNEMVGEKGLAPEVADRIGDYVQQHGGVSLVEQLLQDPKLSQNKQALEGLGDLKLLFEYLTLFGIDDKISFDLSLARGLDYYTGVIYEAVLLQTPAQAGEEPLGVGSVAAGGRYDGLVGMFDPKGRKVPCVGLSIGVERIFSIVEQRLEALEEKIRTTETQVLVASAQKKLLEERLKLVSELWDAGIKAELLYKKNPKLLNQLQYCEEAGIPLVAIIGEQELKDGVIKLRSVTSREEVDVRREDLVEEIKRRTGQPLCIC
Chain of UniProt Q92759 (Q92759 whole entry, looked up): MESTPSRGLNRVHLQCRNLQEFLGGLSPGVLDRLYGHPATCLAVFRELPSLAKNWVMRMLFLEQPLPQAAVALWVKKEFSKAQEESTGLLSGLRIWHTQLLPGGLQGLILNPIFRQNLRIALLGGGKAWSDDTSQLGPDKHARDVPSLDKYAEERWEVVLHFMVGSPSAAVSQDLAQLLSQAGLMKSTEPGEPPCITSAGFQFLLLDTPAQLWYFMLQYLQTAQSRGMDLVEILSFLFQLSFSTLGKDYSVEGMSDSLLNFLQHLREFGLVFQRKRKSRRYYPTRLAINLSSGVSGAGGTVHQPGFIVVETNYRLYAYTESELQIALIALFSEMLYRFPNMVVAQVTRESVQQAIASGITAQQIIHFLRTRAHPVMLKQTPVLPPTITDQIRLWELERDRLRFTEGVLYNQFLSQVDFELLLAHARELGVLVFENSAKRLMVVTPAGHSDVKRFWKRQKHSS
Chain of UniProt Q9H0C8 (Q9H0C8 whole entry, looked up): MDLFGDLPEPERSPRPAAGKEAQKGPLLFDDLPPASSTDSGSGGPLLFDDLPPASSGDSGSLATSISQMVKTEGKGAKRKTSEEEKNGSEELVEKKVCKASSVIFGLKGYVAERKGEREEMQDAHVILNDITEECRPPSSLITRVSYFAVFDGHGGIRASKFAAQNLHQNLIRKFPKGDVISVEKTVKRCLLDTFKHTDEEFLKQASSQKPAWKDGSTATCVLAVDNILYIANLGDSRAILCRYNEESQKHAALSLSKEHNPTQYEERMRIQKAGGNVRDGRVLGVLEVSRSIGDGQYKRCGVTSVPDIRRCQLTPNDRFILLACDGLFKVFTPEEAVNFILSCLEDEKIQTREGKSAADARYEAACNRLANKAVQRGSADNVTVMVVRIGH
Chain of UniProt Q8WVV9 (Q8WVV9 whole entry, looked up): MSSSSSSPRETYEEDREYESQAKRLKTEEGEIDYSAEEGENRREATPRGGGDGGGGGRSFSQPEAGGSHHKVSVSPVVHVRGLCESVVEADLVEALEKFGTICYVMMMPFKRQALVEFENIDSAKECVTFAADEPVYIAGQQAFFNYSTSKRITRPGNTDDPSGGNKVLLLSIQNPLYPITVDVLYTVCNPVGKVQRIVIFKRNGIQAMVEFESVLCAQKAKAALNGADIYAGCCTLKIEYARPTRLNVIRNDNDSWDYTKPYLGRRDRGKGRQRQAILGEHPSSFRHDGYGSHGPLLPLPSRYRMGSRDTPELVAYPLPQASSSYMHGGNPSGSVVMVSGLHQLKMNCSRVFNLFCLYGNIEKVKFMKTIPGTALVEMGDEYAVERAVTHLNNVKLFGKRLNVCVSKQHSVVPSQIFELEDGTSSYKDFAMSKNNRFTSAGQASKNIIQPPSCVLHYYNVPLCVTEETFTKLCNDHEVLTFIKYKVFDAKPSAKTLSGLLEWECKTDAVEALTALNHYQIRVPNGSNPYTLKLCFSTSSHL
Chain of UniProt Q9H6K1 (Q9H6K1 whole entry, looked up): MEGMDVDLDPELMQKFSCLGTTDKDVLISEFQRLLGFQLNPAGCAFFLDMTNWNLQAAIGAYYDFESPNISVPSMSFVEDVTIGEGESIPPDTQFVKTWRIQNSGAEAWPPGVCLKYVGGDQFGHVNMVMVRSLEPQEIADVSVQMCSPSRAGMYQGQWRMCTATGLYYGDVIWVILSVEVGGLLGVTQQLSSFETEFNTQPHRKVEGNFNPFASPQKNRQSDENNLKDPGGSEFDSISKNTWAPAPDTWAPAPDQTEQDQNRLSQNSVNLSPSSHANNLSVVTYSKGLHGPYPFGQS
Chain of UniProt P20839 (P20839 whole entry, looked up): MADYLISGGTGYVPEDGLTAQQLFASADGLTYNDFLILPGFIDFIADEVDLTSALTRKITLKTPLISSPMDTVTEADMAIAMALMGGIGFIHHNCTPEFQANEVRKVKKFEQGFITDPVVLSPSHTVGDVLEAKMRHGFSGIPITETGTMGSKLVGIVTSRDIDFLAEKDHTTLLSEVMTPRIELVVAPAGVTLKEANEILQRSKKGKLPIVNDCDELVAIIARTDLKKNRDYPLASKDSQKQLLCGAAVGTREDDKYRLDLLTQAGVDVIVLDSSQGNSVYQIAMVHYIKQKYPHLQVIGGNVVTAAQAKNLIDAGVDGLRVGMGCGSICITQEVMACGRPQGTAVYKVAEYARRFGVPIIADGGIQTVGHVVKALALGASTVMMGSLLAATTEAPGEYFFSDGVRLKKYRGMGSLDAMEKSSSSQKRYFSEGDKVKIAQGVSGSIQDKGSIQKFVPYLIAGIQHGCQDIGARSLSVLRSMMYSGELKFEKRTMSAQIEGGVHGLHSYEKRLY
Chain of UniProt P09429 (P09429 whole entry, looked up): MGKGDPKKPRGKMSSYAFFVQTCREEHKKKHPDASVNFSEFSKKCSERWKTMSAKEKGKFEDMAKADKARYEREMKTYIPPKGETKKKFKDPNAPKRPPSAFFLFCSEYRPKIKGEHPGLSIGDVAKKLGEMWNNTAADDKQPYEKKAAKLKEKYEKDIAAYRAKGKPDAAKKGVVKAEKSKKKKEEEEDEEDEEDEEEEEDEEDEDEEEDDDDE

Target | log2 fold change (vemurafenib) | log2 fold change [1] | log2 fold change (barasertib) | log2 fold change [2] | log2 fold change (volasertib) | log2 fold change [3] | log2 fold change [4] | log2 fold change [5] | log2 fold change (saracatinib) | log2 fold change (sotrastaurin) | log2 fold change (alvocidib) | log2 fold change (Tubastatin A) | log2 fold change [6] | log2 fold change (defactinib) | log2 fold change [7] | log2 fold change (encorafenib) | log2 fold change [8] | log2 fold change (alisertib) | log2 fold change [9] | log2 fold change (gefitinib)
IMPDH1 isoform 6 (UniProt P20839) | -0.006 | -0.015 | -0.01 | 0.003 | -0.002 | -0.006 | -0.128 | 0.021 | 0.003 | -0.024 | -0.009 | -0.226 (active) | 0.002 | -0.002 | 0.018 | -0.001 | -0.478 (active) | 0.004 | -0.002 | 0.005
IFITM3 (UniProt Q01628) | -0.046 | 0.079 | 0.342 | -0.06 | -0.025 | 0.026 | -0.11 | 0.112 | -0.041 | 0.052 | -0.001 | -0.329 | 0.01 | 0.118 | 0.042 | 0.043 | -0.142 | 0.109 | -0.137 | 0.291
IL18R1 (UniProt Q13478) | 0.074 | -0.026 | 0.061 | 0.087 | 0.044 | -0.184 | -0.284 | 0.085 | 0.023 | -0.064 | -0.148 | 0.008 | -0.106 | -0.322 | 0.056 | 0.116 | 0.142 | -0.098 | -0.014 | -0.039
IRAK1 (UniProt P51617) | 0.086 | -0.033 | -0.01 | -0.089 | -0.134 | 0.041 | -0.135 | 0.043 | -0.016 | -0.029 | -0.104 | -0.038 | 0.314 | 0.086 | 0.121 | 0.812 (active) | 0.062 | -0.01 | 0.096 | 0.022
GLB1 (UniProt P16278) | -0.034 | 0.012 | -0.029 | 0.02 | -0.045 | -0.017 | -0.066 | 0.019 | -0.032 | 0.043 | -0.042 | -0.032 | 0.005 | 0.006 | 0.055 | -0.036 | 0.327 (active) | 0.022 | 0.007 | -0.015
HNRNPLL (UniProt Q8WVV9) | 0.004 | 0.046 | 0.018 | 0.008 | -0.027 | -0.004 | -0.006 | -0.013 | -0.001 | 0.034 | 0.015 | -0.164 | 0.021 | 0.035 | -0.016 | 0.082 | -0.07 | -0.016 | 0.011 | -0.052
ILRUN (UniProt Q9H6K1) | -0.012 | 0.048 | 0.06 | -0.001 | -0.058 | -0.059 | -0.109 | 0.067 | 0.024 | -0.003 | 0.031 | -0.059 | 0.047 | -0.01 | -0.004 | 0.052 | -0.03 | 0.123 | 0.056 | 0.115
GTF2H4 (UniProt Q92759) | -0.047 | 0.007 | 0.039 | -0.099 | -0.046 | 0.028 | 0.063 | -0.075 | 0.029 | 0.034 | 0.005 | -0.069 | 0.018 | 0.085 | -0.01 | 0.025 | -0.015 | 0.016 | 0.02 | -0.022
ILKAP (UniProt Q9H0C8) | -0.037 | -0.01 | -0.04 | -0.048 | -0.017 | 0.002 | 0.016 | 0 | -0.013 | 0.021 | 0.056 | -0.067 | 0 | 0.03 | -0.028 | -0.002 | 0.017 | 0.067 | -0.006 | 0.005
HADHA (UniProt P40939) | 0.019 | -0.002 | -0.103 | -0.024 | 0.09 | -0.036 | 0.012 | 0.071 | -0.04 | -0.025 | -0.011 | -0.003 | 0.069 | -0.042 | 0.037 | -0.063 | 0.088 | -0.017 | -0.041 | 0.021
HARS (UniProt P12081) | -0.024 | -0.02 | -0.031 | -0.049 | -0.006 | 0.012 | 0.023 | -0.01 | -0.021 | 0.009 | 0 | 0.001 | -0.02 | -0.02 | -0.054 | -0.03 | 0.254 (active) | 0.003 | 0.015 | 0.007
HIST2H2AA3 (UniProt Q6FI13) | -0.078 | 0.028 | -0.012 | -0.007 | -0.006 | 0.012 | 0.694 (active) | -0.217 | -0.034 | -0.116 | 0.202 | 0.092 | -0.002 | -0.032 | 0.277 | -0.027 | 0.086 | -0.097 | -0.027 | -0.086
HMGB1 (UniProt P09429) | -0.01 | -0.014 | -0.013 | 0.102 | 0.035 | -0.039 | 0.389 (active) | -0.184 | -0.011 | -0.075 | 0.126 | 0.059 | 0.01 | 0.074 | 0.046 | -0.006 | -0.09 | -0.043 | -0.025 | -0.131
HDLBP, A0A024R4E5 | 0.008 | 0.024 | -0.017 | 0.016 | -0.04 | 0.011 | -0.018 | -0.008 | -0.002 | 0.004 | -0.004 | -0.082 | 0.01 | 0.001 | 0.004 | 0.028 | 0.073 | -0.005 | 0.003 | 0.003
HERC2 (UniProt O95714) | 0.034 | 0.004 | 0.038 | -0.038 | -0.01 | 0.039 | 0.032 | -0.021 | 0.037 | 0.047 | -0.075 | -0.316 (active) | -0.109 | -0.085 | -0.077 | 0.027 | 0.111 | -0.007 | 0.005 | 0.004
HLTF (UniProt Q14527) | -0.008 | -0.044 | 0.077 | -0.002 | -0.043 | 0.028 | -0.024 | 0.073 | 0.004 | 0.017 | -0.027 | -0.083 | -0.001 | 0.028 | 0.025 | 0.004 | 0.104 | 0.048 | 0.01 | 0.076
